The values below come from PubChem BioAssay (Tox21).

A short description of assay [1]: qHTS assay to identify small molecule agonists of the endoplasmic reticulum stress response signaling pathway (AID 1159516; active = well fitted activation curve with a large enough effect in the signal ratio in the repeat runs, not every such curve was filed as active; the % refers to the signal ratio; also: % is scaled to controls: 0 for no effect and ±100 for the full control effect). The conditions noted are these: ESRE-bla HeLa, ER stress beta-lactamase reporter, 5 h; series mostly up to 61 µM. The method in brief: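 Ratiometric FRET readout (405 nm excitation; 460 and 530 nm emission) of a beta-lactamase gene driven by the ER stress response element, after 2 hr substrate loading. HeLa ESRE-bla cells were seeded overnight and treated with compounds for only 5 hr at 37 C.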

Assay [2] is described as follows: qHTS assay to identify small molecule agonists of the endoplasmic reticulum stress response signaling pathway - cell viability counter screen (AID 1159517; calls by dose curve; also: % is scaled to controls: 0 for no effect and ±100 for the full control effect; nearly all actives have a fitted effect of over 50% in size). The conditions noted are these: ESRE-bla HeLa viability, CellTiter-Glo luminescence, 5 h; series mostly up to 61 µM. The method in brief:
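ESRE-bla HeLa cells (1,500/well) were plated overnight at 37 C and exposed to compounds for 5 hr. After the 2 hr beta-lactamase substrate read, CellTiter-Glo went into the same wells, and luminescence was read after 30 min at room temperature.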
In general terms: qHTS replaces the single test concentration by a dilution series.

Assay [3] can be described thus: qHTS assay to identify small molecule antagonists of the retinoid-related orphan receptor gamma (ROR-gamma) signaling pathway - cell viability counter screen (AID 1159520). Also: % is scaled to controls: 0 for no effect and ±100 for the full control effect; nearly all actives have a fitted effect of over 50% in size. Conditions: Tet-on RORgamma CHO cells viability, ATP luminescence, 16 h; series mostly up to 92.4 µM. The method in brief: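 Cytotoxicity was read from cellular ATP (CellTiter-Glo luminescence) after 16 hr at 37 C with 1 uM doxycycline induction. The inducer was added 2 hr after compound transfer to Tet-on ROR gamma CHO cells.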

The nature of assay [4]: qHTS assay to identify small molecule agonists of the AP-1 signaling pathway - cell viability counter screen (AID 1159525; calls by dose curve; also: nearly all actives have a fitted effect of over 55% in size). Conditions: ME-180 AP-1-bla cells viability, ATP luminescence, 5 h; series mostly up to 76.8 µM. In outline:
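Intracellular ATP by Cell Titer Glo luminescence (30 min, RT) in the same ME-180 AP-1-bla wells after the 5 h compound exposure at 37 °C. Normalised to tetra n-octyl ammonium bromide and DMSO controls.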

In assay [5] the target is Retinoic acid receptor RXR-alpha (Homo sapiens) (UniProt P19793). Put plainly: qHTS assay to identify small molecule agonists of the RXR signaling pathway (AID 1159527; calls by dose curve; also: % is scaled to controls: 0 for no effect and ±100 for the full control effect; nearly all actives have a fitted effect of over 35% in size). The conditions noted are these: HEK293T RXRa-UAS-bla, beta-lactamase ratio, 16 h; series mostly up to 76.8 µM. The method in brief: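 Cells plated at 2,000/well, rested 5 hr at 37 C, pin-dosed with DMSO compound solutions, incubated 16 hr, then loaded with B/G FRET substrate for 2 hr at RT before dual-emission fluorescence reading.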

Assay [6] can be described thus: qHTS assay to identify small molecule agonists of the RXR signaling pathway - cell viability counter screen (AID 1159529). Also: % is scaled to controls: 0 for no effect and ±100 for the full control effect; nearly all actives have a fitted effect of over 50% in size. Conditions: RXR-alpha-bla HEK293T viability, CellTiter-Glo, 16 h; series mostly up to 76.8 µM. In outline:
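Steps: seed RXR-alpha-UAS-bla HEK 293T cells in assay medium containing 2% charcoal-stripped FBS; incubate 5 hr; add compounds in DMSO; incubate 16 hr at 37 C; after the bla read, add CellTiter-Glo and read luminescence at 30 min.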

A short description of assay [7]: qHTS assay to identify small molecule antagonists of the retinoid acid receptor (RAR) signaling pathway - cell viability counter screen (AID 1159551). Also: % is scaled to controls: 0 for no effect and ±100 for the full control effect; nearly all actives have a fitted effect of over 35% in size. Conditions: C3RL4 cells viability, ATP luminescence (CellTiter-Glo), 6 h; series mostly up to 92.4 µM. The method in brief:
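Cytotoxicity counter screen: ATP content quantified by CellTiter-Glo luminescence in C3RL4 cells treated 6 hr at 37 C with compound and retinol (1 uM final). Cells plated at 1,000/well and cultured overnight before dosing.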

Assay [8] in a line: qHTS assay to identify small molecule antagonists of the estrogen related receptor (ERR) signaling pathway - cell viability counter screen (AID 1224818).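 Also: viability measured after 17.5 h of compound exposure; % is scaled to controls: 0 for no effect and ±100 for the full control effect.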 Conditions: ERR reporter cell line viability counter screen; series mostly up to 46.1 µM. The method in brief:
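Cytotoxicity counter screen: fluorescence from CellTiter-Fluor, added after 17.5 h compound exposure at 37 C and read 30 min later. ERR cell line seeded at 2,000 cells/well, preincubated 6 h before dosing.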

The nature of assay [9]: qHTS assay to identify small molecule antagonists of the estrogen related receptor signaling pathway with the pleiotropic PPARgamma coactivator (PGC) cell viability counter screen (AID 1224822; also: % is scaled to controls: 0 for no effect and ±100 for the full control effect). Conditions: ERR/PGC reporter cell line viability counter screen; series mostly up to 46.1 µM. The method in brief: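 Viability counter-screen read by fluorescence intensity after 30 min with CellTiter-Fluor at 37 C; PGC/ERR reporter cells were exposed to compounds for 17.5 h at 37 C following a 6 h preincubation.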

Assay [10] is described as follows: qHTS assay to identify small molecule antagonists of the estrogen related receptor (ERR) signaling pathway from Tox21 library - cell viability counter screen (AID 1224834). Also: % is scaled to controls: 0 for no effect and ±100 for the full control effect; nearly all actives have a fitted effect of over 30% in size. Conditions: ERR reporter cells viability, CellTiter-Fluor, 17.5 h; series mostly up to 92.4 µM. The method in brief: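 CellTiter-Fluor fluorescence, read after 30 min at 37 C, measures viability of ERR cells. Cells plated at 2,000/well and incubated 6 h before pin-tool compound addition, then exposed 17.5 hours at 37 C.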

Assay [11] in a line: qHTS assay to identify small molecule antagonists of the vitamin D receptor (VDR) signaling pathway - cell viability counter screen (AID 743225). Also: % is scaled to controls: 0 for no effect and ±100 for the full control effect; nearly all actives have a fitted effect of over 50% in size. Conditions: VDR-bla HEK293T viability, CellTiter-Glo luminescence, 16 h; series mostly up to 61 µM. In outline:
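HEK293T VDR-bla; cpd + 1a,25-(OH)2D3 3 nM final, 16 h 37C/5% CO2; B/G FRET substrate 2 h RT; then CellTiter-Glo 30 min RT, luminescence.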

Assay [12] is described as follows: qHTS assay to identify small molecule agonists of the AP-1 signaling pathway (AID 1159526; calls by dose curve; also: % is scaled to controls: 0 for no effect and ±100 for the full control effect). Conditions: ME-180 (cervical carcinoma) AP-1-bla reporter, beta-lactamase FRET ratio, 5 h; series mostly up to 76.8 µM.
Assay [13] in a line: qHTS assay to identify small molecule antagonists of the retinoic acid receptor (RAR) signaling pathway (AID 1159552). Conditions: C3RL4 RARE luciferase reporter, retinol-stimulated, 6 h; series mostly up to 92.4 µM. In outline:
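Retinol at 1 uM final stimulated RARE-luciferase expression in C3RL4 cells exposed to test compounds for 6 hr at 37 C. Reduced luminescence, read 30 min after detection reagent, indicated pathway antagonism.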

The nature of assay [14]: qHTS assay to identify small molecule agonists of the retinoic acid receptor (RAR) signaling pathway (AID 1159553). Also: potency is read from the fitted curve at half-maximal effect. Conditions: C3RL4 RARE luciferase reporter, agonist, 6 h. The method in brief:
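Luminescence was measured 30 min after luciferase reagent addition at room temperature. Before that, C3RL4 reporter cells (1,000 per well, plated overnight) were treated with compound for 6 hr at 37 C and 5% CO2.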

For assay [15], the target named is Nuclear receptor ROR-gamma (Homo sapiens) (UniProt P51449). Put plainly: qHTS assay to identify small molecule antagonists of the retinoid-related orphan receptor gamma (ROR-gamma) signaling pathway (AID 1159521). The conditions noted are these: Tet-on RORgamma CHO cells, RORE-luciferase, 16 h; series mostly up to 92.4 µM. In outline: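 Cells were plated, rested 4 h at 37 C, exposed to compounds for 2 h, then given 1 uM final doxycycline hyclate to induce RORγ expression. After 16 h, ONE-Glo luminescence from the ROR response element reporter was measured.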

The mark [16] stands for this setting: activation: at 73.3 µM (top of the series) unless noted.

Structures are written as SMILES. Results filed as inconclusive are left out. Where a structure was tested more than once in an assay, its records may differ in their call. Values without a mark were called inactive. Active and inactive are the calls of the source. Unless noted, calls follow the shape of the dose curve; as a rule, active = well fitted curve in the direction sought with a large enough effect in the repeat runs; inconclusive = weak or mixed curves; inactive = no such curve, though single readings can be large; an effect the other way counts as inactive or inconclusive.

Retinoic acid receptor RXR-alpha (Homo sapiens), sequence (P19793 whole entry, looked up): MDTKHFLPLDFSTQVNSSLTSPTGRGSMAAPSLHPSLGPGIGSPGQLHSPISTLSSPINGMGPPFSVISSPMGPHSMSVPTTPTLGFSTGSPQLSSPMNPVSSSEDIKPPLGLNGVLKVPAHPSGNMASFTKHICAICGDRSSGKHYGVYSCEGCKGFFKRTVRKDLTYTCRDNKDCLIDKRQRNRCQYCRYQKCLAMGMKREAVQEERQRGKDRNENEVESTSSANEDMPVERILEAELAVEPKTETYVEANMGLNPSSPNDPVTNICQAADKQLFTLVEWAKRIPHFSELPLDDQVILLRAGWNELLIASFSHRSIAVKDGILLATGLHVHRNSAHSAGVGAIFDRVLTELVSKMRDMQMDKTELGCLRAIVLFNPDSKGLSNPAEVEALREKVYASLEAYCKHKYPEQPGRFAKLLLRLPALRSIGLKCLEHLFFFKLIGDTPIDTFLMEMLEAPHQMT

For the compound `Cc1ccc(/C(=C\CN2CCCC2)c2ccccn2)cc1`, the Potency result in assay [1], in assay [2], in [3], in [4], in assay [5] and in assay [6] was “inactive” each time. For the same compound, the Potency result in assay [7] and in assay [10] was “inactive” in each case. Also, the compound was called inactive in assay [8] and in assay [9].

In the case of `Cc1ccc(C(C)(C)C)cc1`, the Potency entry in assay [11], in [2], in assay [3], in assay [4], in assay [12] and in assay [5] was “inactive” throughout. Also, the Potency result in [7], in [13] and in [10] was “inactive” each time. The activation in assay [14] (setting [16]) was 0.0823% [at 94.8 µM] (active); in assay [14] (at 73.3 µM (top of the series)), -0.68%.

For the compound `C=C[C@H]1CN2CC[C@H]1C[C@@H]2[C@@H](O)c1ccnc2ccc(OC)cc12`, the Potency entry in assay [1], in assay [2], in assay [3], in assay [4], in assay [12] and in assay [5] was “inactive” each time. For the same compound, the Potency result in [6], in [7] and in assay [10] was “inactive” each time.

As to `COc1ccc(C(=O)c2ccccc2O)c(O)c1`, the Potency entry in [11], in [2], in assay [3], in assay [15], in [4] and in [12] was “inactive” throughout. Also, the Potency entry in [5], in assay [13], in assay [14] (setting [16]) and in assay [10] was “inactive” in each case.

As to `CCCCCCCCCCCCO`, the Potency entry in assay [2], in [3], in assay [4], in assay [12], in assay [6] and in assay [13] was “inactive” throughout. Further, the Potency result in assay [14] (setting [16]) and in assay [10] was “inactive” throughout.

For the compound `CCCCCC=O`, the Potency entry in assay [11], in assay [1], in assay [2], in [3], in [4] and in assay [12] was “inactive” in each case. Moreover, the Potency result in assay [5], in [7] and in assay [10] was “inactive” in each case.

Consider `O=C1CCc2ccccc2O1`, for which the Potency entry in assay [1], in assay [2], in assay [3], in [4], in [12] and in [5] was “inactive” throughout. The Potency entry in assay [6] and in assay [10] was “inactive” in each case.

For `[O-]/[N+](=N\O)c1ccccc1`, the Potency result in assay [11], in assay [1], in [2], in [3], in assay [15] and in [4] was “inactive” throughout. Further, the Potency entry in assay [12], in assay [5], in assay [7] and in assay [10] was “inactive” throughout. Moreover, the Potency in assay [14] (setting [16]) is 48.6 µM (active).

Take `Cc1ccc(C)c(O)c1`: the Potency entry in [11], in [2], in assay [3], in [15], in assay [4] and in [12] was “inactive” in each case. For the same compound, the Potency result in assay [5], in [13], in assay [14] (setting [16]) and in [10] was “inactive” in each case.

In the case of `C=CC(C)(O)CCC=C(C)C` (configuration not stated), the Potency result in [11], in assay [1], in assay [2], in assay [3], in assay [4] and in assay [12] was “inactive” throughout. Also, the Potency result in assay [6], in [13], in assay [14] (setting [16]) and in [10] was “inactive” in each case.

On to `COC(=O)c1ccc(C)cc1`, for which the Potency entry in assay [11], in assay [1], in assay [2], in assay [3], in assay [15] and in assay [4] was “inactive” in each case. Besides, the Potency entry in assay [12], in assay [5], in assay [6] and in assay [10] was “inactive” each time.

As to `Oc1c(Cl)ccc(Cl)c1Cl`, the Potency result in [1], in assay [2], in [3], in assay [4], in assay [12] and in [5] was “inactive” throughout. For the same compound, the Potency result in [7], in assay [13], in [14] (setting [16]) and in assay [10] was “inactive” throughout.

Consider `COc1ccc2nc(N)sc2c1`, for which the Potency result in assay [11], in assay [1], in assay [2], in [3], in [4] and in [12] was “inactive” in each case. In addition, the Potency entry in assay [6], in assay [7], in [13] and in assay [10] was “inactive” in each case. In addition, in assay [14] (setting [16]), the Potency is 19.3 µM (active).

Regarding `NCCN`, the Potency result in assay [11], in assay [2], in [3], in assay [4], in [12] and in assay [5] was “inactive” throughout. Further, the Potency result in [10] was “inactive”.

On to `Nc1cc(Cl)c(N)c(Cl)c1`, for which the Potency result in [2], in assay [3], in assay [15], in [4], in assay [12] and in [5] was “inactive” throughout. Besides, the Potency entry in assay [6], in assay [7], in assay [13], in assay [14] (setting [16]) and in [10] was “inactive” each time.

Regarding `COCCOCCOCCO`, the Potency result in assay [1], in assay [2], in assay [3], in assay [15], in assay [4] and in assay [12] was “inactive” in each case. Moreover, the Potency result in assay [5], in assay [6], in [13], in assay [14] (setting [16]) and in assay [10] was “inactive” throughout.

Take `O=S1(=O)CCCO1`: the Potency result in assay [11], in [1], in assay [2], in assay [3], in assay [4] and in assay [12] was “inactive” each time. Further, the Potency result in [5], in assay [6] and in [10] was “inactive” each time.

Regarding `CCCCCCCC/C=C\CCCCCCCC(=O)O`, the Potency result in [11], in assay [1], in [2], in [3], in assay [15] and in [4] was “inactive” in each case. Moreover, the Potency result in [12], in assay [5], in assay [7], in assay [13], in assay [14] (setting [16]) and in assay [10] was “inactive” in each case.
